Compound activity deposited in PubChem by National Center for Advancing Translational Sciences (NCATS).
LmPK activator: boosts Leishmania mexicana pyruvate kinase activity; Q27686; purified LmPK, Kinase-Glo ATP luminescence, 1 h; activity change, negative = inhibition, % at 57.5 µM; 290,000 tested, under 10 active; calls by dose curve
Target sequence (Q27686 whole entry, looked up): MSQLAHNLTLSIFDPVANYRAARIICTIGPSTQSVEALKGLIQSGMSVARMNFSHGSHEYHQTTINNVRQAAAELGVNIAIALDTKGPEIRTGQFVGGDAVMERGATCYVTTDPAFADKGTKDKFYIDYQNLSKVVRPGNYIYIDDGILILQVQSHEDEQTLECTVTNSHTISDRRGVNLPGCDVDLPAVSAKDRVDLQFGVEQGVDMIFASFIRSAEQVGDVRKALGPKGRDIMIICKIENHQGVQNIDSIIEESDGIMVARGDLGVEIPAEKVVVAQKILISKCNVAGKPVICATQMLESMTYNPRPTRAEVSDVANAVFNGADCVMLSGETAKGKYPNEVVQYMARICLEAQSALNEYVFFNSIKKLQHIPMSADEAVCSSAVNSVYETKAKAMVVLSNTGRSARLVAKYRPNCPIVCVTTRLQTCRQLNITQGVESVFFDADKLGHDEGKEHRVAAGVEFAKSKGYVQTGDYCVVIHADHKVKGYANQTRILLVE
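Coupled luminescent assay: ATP produced by LmPK (0.1 nM) from ADP (0.1 mM, ~10-fold below Km) and PEP (0.5 mM, at Km) after 1 h RT, detected with Kinase-Glo. Data scaled between no-enzyme and uninhibited controls.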
Numbers without * were called inactive. These entries were drawn from the full list.

SMILES	LmPK activator
Clc1ccc(-c2nc3ccccc3[nH]2)cn1	-69.4
Cc1ccc(-n2nnc(-c3nccn3C)n2)cc1	-102.6
COc1ccc(-c2nc3ccccn3c2Cl)cc1	-39.2
Cc1occc1C(=O)N/N=C/C(Br)=C\c1ccccc1	-46.7
O=[N+]([O-])c1ccc(OCc2n[nH]c(=S)n2-c2ccccc2)cc1	-30.3
Cc1nc(-c2ccc(NC(=O)c3ccc(Br)o3)cc2)cs1	-30.2
c1csc(-c2nc(CN3CCSCC3)cs2)c1	-61.4
Cc1cccc2c1c1ccc3c(c1n2C)C(=O)C=CC3=O	-30.3
CCOC(=O)c1c(N2C(=O)C=CC2=O)sc(C)c1C	-37.3
CCc1cc(-c2n[nH]c(=S)n2-c2ccccc2C)cs1	-81.2
O=S(=O)(Nc1ccc(O)c2ccccc12)c1ccc(Br)cc1	-32.5
CCOC(=O)N1CCN(Cc2nnc(-c3ccccc3C)o2)CC1	-115.1
Cc1ccc(-c2c[nH]c(=S)n2-c2ccccc2F)cc1	-33.0
COc1cc(N=Nc2cccc(S(N)(=O)=O)c2)c2ccccc2c1N	-45.2
N/C(=N\OC(=O)c1ccc(Cl)cc1)c1[nH]ncc1Br	-101.8
COc1cc([N+](=O)[O-])c(OC)cc1SCc1n[nH]c(=S)n1-c1ccc(F)cc1	-40.1
Cc1cc(/C=N/Nc2nc(N)ncc2[N+](=O)[O-])c(C)n1-c1ccccc1F	-59.8
C=CCN1C(=O)/C(=c2\sc3nc(=O)c(Cc4ccc(OC)c(OC)c4)nn3c2=O)c2ccccc21	-43.7
COc1cc(-c2n[nH]c(=S)n2-c2ccc(Br)cc2)cc(OC)c1OC	-79.1
CCn1cc(C(=O)O)c(=O)c2cnc(N3CCN(C(=S)NC(=O)c4ccc(Cl)cc4)CC3)nc21	-64.9
Fc1ccccc1Nc1nc2ccccc2o1	-83.9
Cc1ccccc1C(=O)N/N=C1\SCC(=O)N1Cc1ccco1	-44.5
CC(C)(C)c1cc(-c2n[nH]c(=S)n2-c2ccc(Cl)cc2)n[nH]1	-77.1
S=c1[nH]nc(Cn2cnc3ccccc32)n1-c1ccccc1Cl	-44.5
Nc1ncccc1OCc1ccc(Cl)c(Cl)c1	-34.7
SMILES	LmPK activator
O=C1NN(c2ccccc2)C(=O)/C1=C\c1ccc(-c2cc([N+](=O)[O-])ccc2O)o1	-61.0
Cc1nonc1C(=O)N/N=C/c1cccc(O)c1	-78.6
CC(=O)c1ccc(/C=C/c2nc3ccccc3n2C)o1	-34.7
CCCc1ccc(C(=O)/C=C/N(C)C)cc1	-33.7
COc1ncccc1-c1nnn(-c2ccccc2)n1	-56.5
COc1ccc(C(=O)Nc2cc(OC)nc(OC)n2)cc1	-52.0
CN(C)/C=N/c1nc(-c2ccc3c(c2)OCO3)cs1	-44.3
COCCNC(=O)/C(C#N)=C/c1ccc(OCC(=O)NC2CCCCC2)cc1	-59.8
Cc1ccccc1OCC(=O)Nc1ccccc1-c1ccccc1	-39.1
CCOC(=O)C(C(C)=O)c1c(Br)c(O)c(O)c2c(C(=O)c3ccc(C)cc3)coc12 (stereo not given)	-71.9
COc1ccc(OC)c(S(=O)(=O)ON2C(=O)c3ccccc3C2=O)c1	-59.2
Fc1ccccc1CSc1nc2ccccc2[nH]1	-50.0
Cn1ccs/c1=N\C(=O)Nc1ccccc1	-33.6
O=C(N=C1N=C2C=CC(Br)=CN2Cc2ccccc21)c1ccc([N+](=O)[O-])cc1[N+](=O)[O-]	-41.1
CC(C)OC(=O)Nc1ccc2c(c1)N(C(=O)N1CCN(C)CC1)c1ccccc1CC2	-47.0
O=[N+]([O-])c1ccc(Sc2cccc[n+]2[O-])c2nonc12	-38.8
O=C(Nc1ccc2[nH]ccc2c1)c1ccc(F)cc1	-36.3
Cc1ccc(C(=O)Nc2cc3ccccc3oc2=O)cc1	-80.0
COCC(=O)Nc1cc(C(=O)Nc2ccccc2)ccc1Cl	-50.6
COc1c(Cl)cccc1-c1cn2ccccc2n1	-69.3
c1coc(-c2nnc(-c3ccco3)nn2)c1	-30.4
Cc1ccc(-n2[nH]c(C)c(/C=N/Nc3ccc([N+](=O)[O-])cc3[N+](=O)[O-])c2=O)cc1	-51.8
N#C/C(=C\c1cccs1)C(=O)Nc1ccccn1	-34.0
Cn1c(=O)c2c([nH]c(=S)n2Cc2ccc(Cl)cc2)n(C)c1=O	-33.3
CC1C(=O)NN=C1C(=O)N/N=C/c1cccs1 (stereo not given)	-48.9
SMILES	LmPK activator
CC(C)n1c(=S)[nH]c2cc(Cl)ccc21	-50.6
N/C(=N\OC(=O)c1ccc2c(c1)OCO2)c1ccncc1	-65.8
CC1=CCC(COC(=O)Nc2ccccc2)CC1 (stereo not given)	-32.6
CCOc1ccc(NC(=O)Nc2cccs2)cc1	-38.5
OCc1c[nH]c(=S)n1CCOc1cccc(C(F)(F)F)c1	-34.6
O=S(=O)(c1ccccc1F)N1CCN(Cc2nc3ccccc3[nH]2)CC1	-1.1
c1ccc(-c2nc(-c3nccc4ccccc34)oc2-c2ccccc2)cc1	-30.1
O=C(NC(=O)c1ccccc1O)c1ccc2c(c1)CCO2	-40.6
CC(=O)N/C(=C\c1ccccc1)C(=O)OCc1cc(C)ccc1C	1.5
c1ccc(-c2ncc(-c3ccn[nH]3)s2)cc1	-41.8
COc1cccc(NC(=O)Nc2ccccc2C(N)=O)c1	-51.9
COc1ccc(C(=O)NN/C(=N/S(=O)(=O)c2ccc(C)cc2)c2ccccc2)cc1	-34.8
Cc1ccc(C(=O)Nc2ccc(C(=O)N3CCCCC3)cc2)o1	-41.9
Oc1ccc(CCc2n[nH]c(=S)n2-c2ccc(F)cc2)cc1	-94.9
Cc1cc(NC(=O)c2ccccc2F)ncc1NC(=O)c1cccs1	-47.5
FC(F)(F)c1cccc(-c2nc3nc(Cl)c(Cl)nc3[nH]2)c1	-6.1
